Bioassay records as filed in PubChem BioAssay.
FAS-TE inh = inhibitors of human fatty acid synthase thioesterase domain; recombinant FAS-TE, OMFH fluorogenic substrate, fluorescence endpoint; hit rate 0.67% among 360,000; inhibition, % at 15 µM; AID 602261;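 active = compounds whose normalised, plate-corrected inhibition of enzyme fluorescence in the single-dose primary screen is 50% or more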;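 note: 0% = DMSO with enzyme and 100% = substrate without enzyme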
Target sequence (P49327 whole entry, looked up, the tested form may be a part): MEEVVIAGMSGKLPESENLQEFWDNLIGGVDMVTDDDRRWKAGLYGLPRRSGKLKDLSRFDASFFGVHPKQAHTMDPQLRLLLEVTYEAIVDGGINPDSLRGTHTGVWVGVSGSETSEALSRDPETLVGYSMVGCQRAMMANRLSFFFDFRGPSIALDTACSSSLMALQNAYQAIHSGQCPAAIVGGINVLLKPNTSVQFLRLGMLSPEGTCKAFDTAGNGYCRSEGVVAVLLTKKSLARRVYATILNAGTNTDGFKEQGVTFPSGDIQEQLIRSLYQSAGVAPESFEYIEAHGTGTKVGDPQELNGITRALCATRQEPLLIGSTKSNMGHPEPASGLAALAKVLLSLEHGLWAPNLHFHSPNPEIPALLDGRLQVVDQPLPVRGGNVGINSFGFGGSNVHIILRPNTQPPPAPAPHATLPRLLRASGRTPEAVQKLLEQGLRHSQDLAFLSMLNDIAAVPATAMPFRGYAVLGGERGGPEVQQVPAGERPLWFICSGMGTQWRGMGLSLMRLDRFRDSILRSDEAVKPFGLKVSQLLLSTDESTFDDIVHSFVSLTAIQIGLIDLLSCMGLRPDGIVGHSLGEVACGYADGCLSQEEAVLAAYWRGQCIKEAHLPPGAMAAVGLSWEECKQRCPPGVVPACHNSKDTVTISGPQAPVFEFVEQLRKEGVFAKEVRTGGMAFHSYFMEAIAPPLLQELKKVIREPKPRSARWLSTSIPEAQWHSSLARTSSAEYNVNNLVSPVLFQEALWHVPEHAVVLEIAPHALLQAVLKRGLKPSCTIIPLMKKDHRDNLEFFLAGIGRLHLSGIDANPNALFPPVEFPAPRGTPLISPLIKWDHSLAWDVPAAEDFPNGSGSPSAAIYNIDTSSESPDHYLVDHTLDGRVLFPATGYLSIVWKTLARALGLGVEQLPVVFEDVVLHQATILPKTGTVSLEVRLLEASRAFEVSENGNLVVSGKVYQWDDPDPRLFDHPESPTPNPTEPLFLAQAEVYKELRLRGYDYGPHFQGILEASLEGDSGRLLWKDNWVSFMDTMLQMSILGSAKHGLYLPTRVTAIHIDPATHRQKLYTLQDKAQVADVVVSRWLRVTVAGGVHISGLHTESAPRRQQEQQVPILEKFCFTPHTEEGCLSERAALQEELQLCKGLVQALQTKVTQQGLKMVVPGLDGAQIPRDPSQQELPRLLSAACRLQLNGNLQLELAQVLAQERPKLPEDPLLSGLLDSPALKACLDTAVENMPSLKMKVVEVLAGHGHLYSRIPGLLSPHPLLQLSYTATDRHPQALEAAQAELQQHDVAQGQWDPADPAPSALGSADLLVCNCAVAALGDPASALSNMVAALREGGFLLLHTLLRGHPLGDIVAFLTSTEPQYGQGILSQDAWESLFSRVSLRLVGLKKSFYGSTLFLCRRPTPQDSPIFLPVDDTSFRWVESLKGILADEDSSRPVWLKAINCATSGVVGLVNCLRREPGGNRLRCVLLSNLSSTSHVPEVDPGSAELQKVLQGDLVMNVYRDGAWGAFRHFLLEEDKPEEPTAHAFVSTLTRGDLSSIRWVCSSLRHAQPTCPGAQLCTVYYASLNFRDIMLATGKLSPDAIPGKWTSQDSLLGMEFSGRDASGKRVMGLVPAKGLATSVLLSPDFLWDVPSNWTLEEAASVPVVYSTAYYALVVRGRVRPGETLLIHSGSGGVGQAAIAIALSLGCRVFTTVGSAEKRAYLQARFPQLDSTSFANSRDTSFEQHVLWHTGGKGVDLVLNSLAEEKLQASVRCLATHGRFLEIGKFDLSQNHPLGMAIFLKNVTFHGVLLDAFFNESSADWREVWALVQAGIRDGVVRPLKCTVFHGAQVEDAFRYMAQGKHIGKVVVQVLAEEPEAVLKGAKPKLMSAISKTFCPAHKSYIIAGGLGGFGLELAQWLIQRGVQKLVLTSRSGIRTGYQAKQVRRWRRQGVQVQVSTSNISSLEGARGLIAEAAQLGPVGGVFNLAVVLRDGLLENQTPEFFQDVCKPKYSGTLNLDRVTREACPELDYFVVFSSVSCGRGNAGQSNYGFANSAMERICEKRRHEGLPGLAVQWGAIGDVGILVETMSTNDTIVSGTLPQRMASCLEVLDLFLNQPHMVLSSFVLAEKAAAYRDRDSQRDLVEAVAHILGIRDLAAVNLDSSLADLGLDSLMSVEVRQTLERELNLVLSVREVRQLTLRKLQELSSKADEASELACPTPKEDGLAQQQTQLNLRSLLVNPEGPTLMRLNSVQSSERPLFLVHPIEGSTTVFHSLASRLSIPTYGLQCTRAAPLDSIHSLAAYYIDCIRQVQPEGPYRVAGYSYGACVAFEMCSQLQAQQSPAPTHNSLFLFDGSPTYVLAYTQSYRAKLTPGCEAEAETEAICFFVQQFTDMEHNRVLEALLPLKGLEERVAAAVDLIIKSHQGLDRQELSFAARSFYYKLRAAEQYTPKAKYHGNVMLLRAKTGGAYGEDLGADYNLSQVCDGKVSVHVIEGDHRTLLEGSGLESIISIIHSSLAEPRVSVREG
proKLK7 act = proKLK7 (human) activation, primary screen. AID 652039. activation, % at 7 µM. hit rate 0.9% among 370,000. purified proKLK7, EDANS-DABCYL substrate fluorescence; 100% is mature enzyme control, 0% vehicle. P49862;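 active = activation above the mean of all tested compounds plus 3 SD, computed per campaign excluding outliers beyond control limits, cut at about 13% in these data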
SMARCA2 act = SMARCA2 function activation, primary screen; MG213 cells, MMTV-luciferase reporter, dexamethasone, overnight; activation, % at 9.1 µM; hit rate 1% among 370,000; AID 652017; in the data active = activation above about 7.8%;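 note: 0% = vehicle wells and 100% = reference activator wells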
FXN GAA850 act = frataxin GAA850 promoter activation | HEK293 lucGAA850 FXN promoter luciferase reporter, 24 h; percent of 10 µM SAHA response | activation, % at 6 µM | hit rate 0.56% among 360,000;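 active = activation above the average of all compounds screened plus 3 SD, cutoff fixed separately per campaign, cut at about 7.5% in these data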;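 note: 0% = DMSO wells and 100% = 10 µM SAHA wells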
FAS-TE conf = FAS thioesterase (human) inhibition, confirmation | recombinant FAS-TE, OMFH fluorogenic substrate, fluorescence | AID 624325 | hit rate 45% among 2,300 | inhibition, % at 15 µM | shares compounds with FAS-TE inh;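 active = compounds inhibiting the enzyme by at least 50% at 15 µM in any one of the replicates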;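 note: 0% = enzyme with DMSO only and 100% = wells lacking enzyme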
Starred values were filed as active, the others as inactive; x = not tested or not shown. Compounds with a hit are over-represented: about 2.9% of the library has one in this group of screens.

SMILES | FAS-TE inh | proKLK7 act | SMARCA2 act | FXN GAA850 act | FAS-TE conf
O=c1cc(Cl)[nH]c(=O)n1CCNc1ncc(C(F)(F)F)cc1Cl | -24 | -1 | 1 | 2 | x
COC(=O)C1=C(C(=O)OC)[C@@H]2N(C)c3ccc(OC)cc3[C@@]23C[C@@H](C(=O)OC)N(S(=O)(=O)c2ccc([N+](=O)[O-])cc2)C3=N1 | 66* | 0 | 2 | 0 | 27
COc1cc2c(cc1NC(=O)c1cc(-c3ccccn3)nc3ccccc13)oc1ccccc12 | 57* | -1 | -3 | 1 | -5
O=C(/C=C/c1cc([N+](=O)[O-])ccc1OC(F)F)Nc1cccc2ccccc12 | 63* | -1 | 1 | 2 | 48*
O=C(CSCc1ccc(Cl)cc1)Nc1cccc(C(=O)Nc2ccccc2C(=O)O)c1 | -6 | 0 | -3 | 3 | x
Cc1nnc(SC(C(=O)Nc2ccc(Cl)c([N+](=O)[O-])c2)c2ccccc2)[nH]c1=O (stereo unspecified) | 52* | 0 | -3 | -2 | 53*
CCN(c1ccccc1)S(=O)(=O)c1cc2c(cc1C)NC(=O)CO2 | 1 | 0 | -2 | -1 | x
Cc1cc(C)cc(NC(=S)N=Nc2c(O)n(C)c3ccc(S(=O)(=O)N4CCOCC4)cc23)c1 | 61* | -1 | -3 | 0 | 6
C[C@@H]1CCCCO[C@@H](CN(C)Cc2ccccc2)[C@@H](C)CN([C@H](C)CO)C(=O)c2cc(NC(=O)Nc3cccc4ccccc34)ccc2O1 | 52* | -1 | 0 | -4 | 14
COc1ccc(-c2cc3ccc(OCC(C)=O)cc3oc2=O)cc1OC | -2 | 0 | 6 | 3 | x
Cc1nn(C)cc1C(C(=O)NC1CCCCC1)N(C(=O)Cc1cccs1)c1ccc(C(C)C)cc1 (stereo unspecified) | 61* | 0 | 0 | 2 | 59*
Cc1ccc2occ(/C=N/NC(=O)c3ccccc3Br)c(=O)c2c1 | 10 | 2 | 3 | -1 | x
CCOC(=O)C1CCN(C(=O)COc2ccc([N+](=O)[O-])cc2)CC1 | 59* | 0 | -3 | 0 | 67*
COc1cc(/C=N/N(C)c2ccccc2)cc(Cl)c1O | 73* | 0 | 2 | 5 | 57*
CN(C)CCNc1nc2sc3c(c2c(=O)n1CCc1ccccc1)CCCCC3 | 60* | 0 | 4 | 0 | 56*
O=C(N[C@H]1C/C=C\C[C@@H](CC(=O)N(CCO)Cc2ccccc2)C(=O)N2CCC[C@@H]2COC1=O)OCC1c2ccccc2-c2ccccc21 | -6 | x | x | 2 | x
O=[N+]([O-])c1cccc(CSc2ncnc3ccccc23)c1 | 31 | 0 | -1 | 0 | x
CCC(=O)N1c2ccc(S(=O)(=O)N3CCN(c4ccc([N+](=O)[O-])cc4)CC3)cc2CC1C (stereo unspecified) | 64* | 0 | -3 | -1 | 24
COc1ccccc1-c1noc2c1C(=O)N(Cc1cn(-c3ccc(Cl)cc3)nn1)CC2 | 3 | 0 | -6 | x | x
Cc1cccc(NC(=S)N=Nc2c(O)n(C)c3ccc(S(=O)(=O)N4CCOCC4)cc23)c1 | 59* | 1 | -3 | 0 | 24
Cc1cccc(NC(=O)CNC(=O)COC(=O)c2ccc(C(C)(C)C)cc2)c1C | 64* | 0 | 1 | -3 | 51*
COc1ccc(C(C)(C)C)cc1NC(=O)Cn1cnnn1 | -2 | 0 | 0 | 1 | x
Cc1c(C(=O)N2CCOCC2)oc2c1C(=O)CC(C)(C)C2 | -4 | 0 | -3 | 2 | x
CCCCOC(C)n1cc(F)c(=O)[nH]c1=O (stereo unspecified) | -10 | 0 | 2 | 2 | x
CCC(=O)NC(=S)Nc1cccc(NC(=O)c2ccc(Cl)cc2Cl)c1 | 4 | 0 | 2 | 0 | x
SMILES | FAS-TE inh | proKLK7 act | SMARCA2 act | FXN GAA850 act | FAS-TE conf
Cc1nn(-c2ccccc2)c2c1C(c1ccc([N+](=O)[O-])cc1)N1C(=N2)C(=O)Nc2ccccc21 (stereo unspecified) | 79* | -8 | -2 | -4 | 1
CCN(CC)CCN(C(=O)c1ccc2c(c1)OCCO2)c1nc2cc3c(cc2s1)OCO3 | 18 | 0 | 0 | 0 | x
COc1ccc(CN(C)CCCn2cnc3c(OCc4ccccc4)ncnc32)cc1OC | -12 | -1 | -1 | 2 | x
COc1cc2c(C)nc3onc(-c4ccccc4)c3c2cc1OC | 70* | 0 | -1 | 2 | 45*
COc1ccc2cc(C(N)=O)c(=Nc3ccccc3)oc2c1 | -6 | -1 | 6 | 1 | x
CSCC[C@H](NC(=O)c1cc([N+](=O)[O-])ccc1Cl)c1nc2ccccc2[nH]1 | 63* | 0 | 2 | -3 | 41
COc1ccc([N+](=O)[O-])cc1/C=N/NC(=O)CNC(=O)c1cccc(F)c1 | 70* | -1 | -2 | 1 | 75*
C/C(=N\NC(=O)COc1ccc(C(C)(C)C)cc1)c1ccc(N2CCOCC2)cc1 | 5 | 0 | 0 | 1 | x
CC[C@@H](C)[C@H](NC(=O)OCc1ccccc1)c1nnc([C@@H](NC(=O)OCc2ccccc2)[C@@H](C)CC)o1 | 13 | 1 | 1 | -2 | x
CCCCOc1ccc(C(=O)N/C(=C\c2cccc([N+](=O)[O-])c2)C(=O)OCCC)cc1 | 12 | -1 | 2 | 2 | x
O=S(=O)(Nc1cccc(-c2ccc(N3CCCCCC3)nn2)c1)c1ccccc1Cl | 50* | 1 | -1 | 2 | 11
COC(=O)N(C)C[C@H]1OCc2cnnn2CCCC(=O)N([C@H](C)CO)C[C@@H]1C | x | 0 | -1 | x | x
COc1cc(S(=O)(=O)Nc2ccc(C)cc2)ccc1N=Cc1c(C)[nH]n(-c2ccc(C)cc2)c1=O | 77* | 0 | 1 | 3 | 11
Cc1cccc(NC(=O)Cn2cnc3c(oc4ccccc43)c2=O)c1 | -6 | 0 | 3 | 0 | x
Cc1cc(NC(=O)COC(=O)c2cc([N+](=O)[O-])ccc2N2CCOCC2)ccc1Br | 79* | -1 | -3 | -1 | 80*
COc1cc2c(cc1NC(=O)C(C)N1CCN(S(=O)(=O)c3ccc(C)c(C)c3)CC1)oc1ccccc12 (stereo unspecified) | 27 | 0 | -2 | 3 | x
O=C(NNC(=O)c1sc2ccccc2c1Cl)Nc1ccc(Cl)cc1 | -8 | 0 | 0 | 0 | x
CCC(C)NC(=O)C1c2ccccc2C(=O)N(c2ccc(OC)cc2)C1c1ccc(OC)cc1 (stereo unspecified) | 1 | 0 | -1 | 4 | x
O=C(CCNC(=O)c1ccc([N+](=O)[O-])cc1)NCCC1=CCCCC1 | 76* | -1 | -1 | 2 | 83*
N#C/C(=C\c1cc([N+](=O)[O-])c(N2CCCCC2)cc1N1CCCCC1)c1nn(-c2ccccc2)c(N)c1C#N | 57* | 1 | -1 | 1 | 1
COc1ccccc1NC(=O)COC(=O)c1c[nH]c(=O)[nH]c1=O | -4 | 0 | -1 | 2 | x
CCOC(=O)CC(=O)CSc1nc(CC)c(C)cc1C#N | 0 | 6 | -5 | 2 | x
Cn1c(Cc2ccccc2)nnc1SCC(=O)Nc1cccc(S(=O)(=O)NC2=NCCCCC2)c1 | -1 | 0 | -3 | -1 | x
